Bioassay records as filed in PubChem.
miR122 inh – activators of miR-122 sensor in Huh7 cells. Huh7 psiCHECK-miR122 Renilla luciferase sensor, 48 h. activation, % at 12.5 µM. 0.14% of 340,000 active. AID 623901;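 active = mean activation of 30% or more, with every replicate also reaching 30%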;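 also: 0% = median of neutral control wells and 100% = median of positive control wells; higher luciferase signal means stronger suppression of miR-122 activity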
* = called active by the depositor. Many of the other results were omitted from the sample, so hits are more common in it than they were.

SMILES | miR122 inh
CCC(=O)N1C[C@H](C)[C@H](OC)CN(C)C(=O)c2ccc(NC(=O)C3CCCCC3)cc2OC[C@@H]1C | 1
CC(C)N(C[C@@H]1N[C@@H](CO)[C@@H]1c1ccccc1)S(=O)(=O)c1ccccc1 | 67*
C[C@@H]1CN([C@@H](C)CO)S(=O)(=O)c2ccc(C3=CCCCC3)cc2O[C@@H]1CN(C)C(=O)CC1CC1 | -3
CCC(=O)Nc1ccc2c(c1)OC[C@H](C)N(C(=O)c1ccccc1F)C[C@H](C)[C@H](OC)CN(C)C2=O | -1
C[C@@H]1CN([C@@H](C)CO)S(=O)(=O)c2ccc(-c3cncnc3)cc2O[C@@H]1CN(C)C(=O)Cc1cccnc1 | -10
CC(=O)N1[C@H](CNC(=O)CN(C)C)[C@@H](c2ccc(C3=CCCCC3)cc2)[C@@H]1CO | -292
C[C@@H]1CN([C@@H](C)CO)S(=O)(=O)c2ccc(Br)cc2O[C@@H]1CN(C)S(C)(=O)=O | -4
CC(=O)N(C)C[C@H]1Oc2cc(C#C[C@@H](C)O)ccc2S(=O)(=O)N([C@@H](C)CO)C[C@H]1C | 1
C[C@H](O)C#Cc1ccc2c(c1)O[C@H](CN(C)Cc1cncnc1)[C@@H](C)CN([C@H](C)CO)S2(=O)=O | -17
C[C@H](O)C#Cc1ccc2c(c1)O[C@@H](CN(C)Cc1cccnc1)[C@@H](C)CN([C@H](C)CO)S2(=O)=O | 3
COc1ccccc1-c1ccc2c(c1)O[C@@H](CN(C)S(=O)(=O)c1ccc(C)cc1)[C@H](C)CN([C@@H](C)CO)S2(=O)=O | 3
Cc1ccccc1NCN1C(=O)C2C3C=CC(C3)C2C1=O (stereo not given) | 34*
CC(=O)N(C)C[C@H]1Oc2cc(C#C[C@H](C)O)ccc2S(=O)(=O)N([C@@H](C)CO)C[C@@H]1C | 1
Cc1ccccc1-c1cnc2c(c1)C(=O)N([C@H](C)CO)C[C@@H](C)[C@H](CN(C)C(=O)c1ccccc1)O2 | 4
C[C@H](CO)N1C[C@H](C)[C@H](CN(C)C(=O)c2cnccn2)Oc2ncc(C#Cc3ccccn3)cc2C1=O | 7
C[C@@H]1CN([C@@H](C)CO)C(=O)c2cc(-c3ccccc3F)cnc2O[C@H]1CN(C)C(=O)NC1CCCCC1 | 0
C/C=C/c1cnc2c(c1)C(=O)N([C@H](C)CO)C[C@H](C)[C@@H](CN(C)S(=O)(=O)c1cccs1)O2 | -1
C[C@@H]1CN([C@@H](C)CO)C(=O)c2cc(-c3cccc(F)c3)cnc2O[C@H]1CN(C)C(=O)C1CCOCC1 | 2
Cc1ccccc1-c1cnc2c(c1)C(=O)N([C@H](C)CO)C[C@H](C)[C@H](CN(C)C(=O)c1ccccc1)O2 | 0
CC(C)CC#Cc1cnc2c(c1)C(=O)N([C@@H](C)CO)C[C@H](C)[C@H](CN(C)C(=O)Nc1cc(F)ccc1F)O2 | 13
COc1ccc(-c2cnc3c(c2)C(=O)N([C@H](C)CO)C[C@@H](C)[C@H](CN(C)C(=O)C2CCOCC2)O3)cc1 | -1
C[C@@H]1CN([C@@H](C)CO)C(=O)c2cccc(NC(=O)c3ccc(-c4nccs4)cc3)c2O[C@H]1CN(C)Cc1ccc2c(c1)OCO2 | 38*
Cc1cccc(NC(=O)Nc2ccc3c(c2)C(=O)N(C)[C@@H]2CC[C@@H](CC(=O)NCc4ccccc4Cl)O[C@H]2CO3)c1 | 55*
Cc1ccc(S(=O)(=O)N(C)C[C@@H]2Oc3cc(-c4cccc(F)c4)ccc3S(=O)(=O)N([C@H](C)CO)C[C@H]2C)cc1 | 6
COCC(=O)N(C)C[C@H]1Oc2cc(C#CC3CC3)ccc2S(=O)(=O)N([C@H](C)CO)C[C@H]1C | 10
SMILES | miR122 inh
CC(C)CC#Cc1cnc2c(c1)C(=O)N([C@H](C)CO)C[C@H](C)[C@H](CN(C)C(=O)Cc1ccccc1)O2 | 4
CO[C@@H]1CN(C)C(=O)c2cc(NC(=O)NC(C)C)ccc2OC[C@@H](C)N(C(=O)NC(C)C)C[C@@H]1C | 0
CCCNC(=O)N(C)C[C@@H]1Oc2ncc(-c3ccc(C(=O)N(C)C)cc3)cc2C(=O)N([C@@H](C)CO)C[C@@H]1C | 1
CCCCCCCCCCn1c2c(c(=N)c3c1CCC3)CCC2 | 66*
COc1ccc(NC(=O)N(C)C[C@@H]2Oc3ncc(C4=CCCC4)cc3C(=O)N([C@H](C)CO)C[C@@H]2C)cc1 | 4
COc1ccc(C#Cc2ccc3c(c2)O[C@@H](CN(C)C)[C@@H](C)CN([C@H](C)CO)S3(=O)=O)cc1 | 3
C[C@@H]1CN([C@H](C)CO)C(=O)c2cc(C#CC3(O)CCCC3)cnc2O[C@H]1CN(C)C(=O)C1CCCCC1 | -4
C[C@@H]1CN([C@@H](C)CO)C(=O)c2cc(-c3ccncc3)cnc2O[C@@H]1CN(C)C(=O)Cc1ccccn1 | 0
C[C@H](CO)N1C[C@H](C)[C@@H](CN(C)C(=O)C2CCCCC2)Oc2ncc(-c3ccccc3F)cc2C1=O | 1
C[C@@H]1CN([C@H](C)CO)C(=O)c2cc(-c3ccc(C#N)cc3)cnc2O[C@H]1CN(C)CC1CCOCC1 | 4
CC(C)C#Cc1cnc2c(c1)C(=O)N([C@H](C)CO)C[C@@H](C)[C@@H](CN(C)C(=O)CC1CC1)O2 | 1
COCCNC(=O)C[C@H]1CC[C@@H]2[C@H](COc3ccc(NC(=O)c4cnccn4)cc3C(=O)N2C)O1 | 45*
CC(C)C#Cc1ccc2c(c1)O[C@H](CN(C)Cc1ccncc1)[C@H](C)CN([C@H](C)CO)S2(=O)=O | -22
C[C@@H]1CN([C@@H](C)CO)C(=O)c2cc(N(C)C)ccc2O[C@@H]1CN(C)Cc1ccc(C(=O)Nc2ccccc2N)cc1 | -254
CCC(=O)Nc1ccc2c(c1)OC[C@H](C)N(C(=O)CN1CCOCC1)C[C@@H](C)[C@H](OC)CN(C)C2=O | 0
C[C@H]1CN([C@@H](C)CO)S(=O)(=O)c2ccc(C#Cc3ccncc3)cc2O[C@@H]1CN(C)C(=O)C1CCCCC1 | -29
COCC#Cc1ccc2c(c1)O[C@H](CN(C)C(C)=O)[C@@H](C)CN([C@H](C)CO)S2(=O)=O | -3
O=C(c1ccc(F)cc1)N1C[C@H]2[C@@H](c3ccccc31)[C@@H](CO)N2C(=O)c1ccc(F)cc1 | -364
CN(C)CCNc1ncnc2c1sc1nc(N3CCOCC3)c3c(c12)CC(C)(C)SC3 | 56*
CO[C@H]1CN(C)C(=O)c2ccc(NC(=O)Nc3ccc(F)cc3)cc2OC[C@H](C)NC[C@H]1C | -2
Cc1noc(C)c1NC(=O)N(C)C[C@H]1Oc2ncc(C#CC3CCCCC3)cc2C(=O)N([C@@H](C)CO)C[C@@H]1C | -6
CCCC#Cc1ccc2c(c1)O[C@@H](CN(C)C(=O)c1cccnc1)[C@@H](C)CN([C@@H](C)CO)S2(=O)=O | -12
CC1CCCC(NC(=O)COC(=O)c2ccccc2NC(=O)c2ccco2)C1C (stereo not given) | -171
COc1ccc(C#Cc2cnc3c(c2)C(=O)N([C@H](C)CO)C[C@@H](C)[C@H](CN(C)CC2CCOCC2)O3)cc1 | 1
C[C@@H]1CN([C@@H](C)CO)C(=O)c2cc(NC(=O)NC3CCCCC3)ccc2O[C@@H]1CN(C)C(=O)Nc1ccc2c(c1)OCO2 | 32*
SMILES | miR122 inh
C[C@H]1CN([C@@H](C)CO)C(=O)c2cc(C#Cc3ccccc3F)cnc2O[C@@H]1CN(C)C(=O)Cc1ccncc1 | 11
COc1ccccc1C(=O)Nc1ccc2c(c1)C(=O)N(C)[C@H]1CC[C@H](CC(=O)NCc3ccc(Cl)c(Cl)c3)O[C@@H]1CO2 | -139
C[C@H](CO)N1C[C@H](C)[C@@H](CN(C)Cc2cncnc2)Oc2ncc(-c3cncnc3)cc2C1=O | 9
CCC(=O)N(C)C[C@@H]1Oc2ncc(C#Cc3ccc(OC)cc3)cc2C(=O)N([C@H](C)CO)C[C@@H]1C | -1
CN(C)S(=O)(=O)c1cccc(NC(=S)N/N=C/c2ccc(O)c(O)c2O)c1 | 70*
COCC(=O)Nc1ccc2c(c1)C(=O)N(C)[C@@H]1CC[C@@H](CC(=O)NC3Cc4ccccc4C3)O[C@@H]1CO2 | 37*
COc1cccc(NC(=O)N(C)C[C@H]2Oc3ncc(C#Cc4ccccc4)cc3C(=O)N([C@@H](C)CO)C[C@@H]2C)c1 | -3
CCc1nnc(SCC(=O)Nc2ccc(N3CCOCC3)cc2)o1 | 32*
Cc1ccc(-c2cnc3c(c2)C(=O)N([C@H](C)CO)C[C@H](C)[C@H](CN(C)C(=O)c2ccncc2)O3)cc1 | -3
